Gal4-VP16 FLuc: inhibits Gal4-VP16 luciferase reporter, ROR gamma counter-screen; Drosophila S2 Gal4-VP16 UAS-luciferase, luminescence, 20 h; Potency, µM (top dose mostly 53.6 µM), without a hit: at the highest dose activity, negative = inhibition, hits mostly inhibitors; 310,000 tested, 3.5% active;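 note: Gal4-VP16 expression switched on by copper sulfate through the metallothionein promoter; potency is the fitted concentration of half-maximal effect; nearly all actives have a fitted effect of over 50% in size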
RORgamma inh: ROR gamma (mouse) transcription inhibition. P51450. Drosophila S2 Gal4-RORgamma UAS-luciferase reporter, 20 h. Potency, µM (titrated, usually from 53.6 µM), for inactives: at the top dose activity change, negative = inhibition, actives largely listed as inhibitors. 310,000 tested, 5.4% active; note: potency is the fitted concentration of half-maximal effect; nearly all actives have a fitted effect of over 60% in size
Target sequence (P51450 whole entry, looked up, the tested form may be a part): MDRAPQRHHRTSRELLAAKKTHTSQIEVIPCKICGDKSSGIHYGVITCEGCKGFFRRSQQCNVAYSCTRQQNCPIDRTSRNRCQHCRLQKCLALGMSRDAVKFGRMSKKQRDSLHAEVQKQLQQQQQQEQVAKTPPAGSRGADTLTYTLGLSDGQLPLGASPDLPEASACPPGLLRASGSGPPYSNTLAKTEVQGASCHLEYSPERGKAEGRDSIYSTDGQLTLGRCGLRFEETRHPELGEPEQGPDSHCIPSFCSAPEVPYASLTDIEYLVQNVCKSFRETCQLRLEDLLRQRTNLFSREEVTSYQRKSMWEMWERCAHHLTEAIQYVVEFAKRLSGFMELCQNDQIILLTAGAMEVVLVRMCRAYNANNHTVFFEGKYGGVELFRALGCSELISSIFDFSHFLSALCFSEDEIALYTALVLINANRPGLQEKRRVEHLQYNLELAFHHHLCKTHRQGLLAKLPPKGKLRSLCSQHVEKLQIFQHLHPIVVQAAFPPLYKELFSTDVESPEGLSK
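Stably transfected Drosophila Schneider cells are the test system, with ROR gamma fused to Gal4 and luciferase under UAS control; luminescence is read after 20 hr of 700 uM copper sulfate induction at ambient temperature.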
ELG1 repair inh: blocks ELG1-dependent DNA repair in HEK293T cells. HEK293T ELG1-luciferase reporter, luminescence, 16 h; DNA damage induced by 5-fluorouridine. Potency, µM (series often up to 46.1 µM), for inactives: at the top dose activity change, negative = inhibition, most hits filed as inhibitors. 330,000 tested, 2.3% active. AID 504467; note: potency is the fitted concentration of half-maximal effect; nearly all actives have a fitted effect of over 55% in size
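Quantitative HTS, concentration-response format. 2,000 cells/well co-treated with 5-fluorouridine and compound, 16 hr in 5% CO2 at 37 °C; ONE-Glo luminescence read after 30 min.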
IL-1B inflam inh: inflammasome signaling inhibition, IL-1 beta readout. THP-1 LPS/ATP IL-1B secretion, AlphaLISA, 16 h; hits give low values. activity change, % at 57.5 µM. 360,000 tested, 4.7% active. AID 743279; in the data active = activity change below about -50%; inconclusive = mostly about -30% to -49%
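Secreted IL-1B measured by AlphaLISA bead assay after 16 h compound exposure of THP-1 cells; compounds (final up to 57.5 uM) added 1 h before LPS (250 ng/mL) and ATP (1.25 mM) stimulation; lower signal means less secretion.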
TDP1 cell noCPT: qHTS for Inhibitors of human tyrosyl-DNA phosphodiesterase 1 (TDP1): qHTS in cells in absence of CPT; Potency, µM (top dose mostly 46.2 µM), inactives show at the top dose activity change, negative = growth inhibition, usual class: inhibitors; DT40 Tdp1-/- hTDP1 cells, no CPT, ATP luminescence, 48 h; AID 686978, 2013; 420,000 tested, 15% active; note: potency is the fitted concentration of half-maximal effect; nearly all actives have a fitted effect of over 55% in size
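A cellular qHTS used chicken DT40 cells lacking endogenous Tdp1 but carrying stably transfected human TDP1. Compounds were applied without camptothecin, and cell growth kinetics were judged by ATP-dependent luminescence after ≥48 hr.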
TDP1 cell CPT: growth inhibition of DT40 Tdp1-/-;hTDP1 cells with camptothecin (screen for TDP1 inhibitors); chicken DT40 Tdp1-/-;hTDP1 cells + 20 nM CPT, ATP luminescence, 48 h; Potency, µM (titrated, usually from 46.2 µM), for the others: top-dose activity change, negative = growth inhibition, usual class: inhibitors; 420,000 tested, 12% active; note: potency is the fitted concentration of half-maximal effect; nearly all actives have a fitted effect of over 55% in size
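Cell growth measured by CellTiter-Glo luminescence after a minimum 48 h, 37 C compound exposure with 20 nM CPT in Tdp1-knockout DT40 cells stably expressing hTDP1, seeded 400/well; qHTS titration format.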
* = called active by the depositor. Not all results are given here. Unless noted, calls come from the whole dose curve; as a rule, active = well fitted curve in the direction sought with a large enough effect; inconclusive = small, poorly fitted or top-dose-only effect, or another doubt; inactive = no such curve, though single readings can be large; an effect the other way counts as inactive or inconclusive. % is set by controls: 0 for no effect and ±100 for the full control effect.

What do the screens show for `Cc1cnn(C(=S)NCc2ccco2)c1`?
Gal4-VP16 FLuc: inconclusive; RORgamma inh: -129%; ELG1 repair inh: 7%; IL-1B inflam inh: 1; TDP1 cell noCPT: inconclusive; TDP1 cell CPT: 18µM*

What do the screens show for `COc1ccc(N(Cc2cccs2)C(=O)c2ccccc2C)cc1`?
TDP1 cell noCPT: 13µM*; TDP1 cell CPT: 12µM*

How did O=C(NNC(=O)c1cccs1)c1cccc(F)c1 do in these assays?
Gal4-VP16 FLuc: 5%; RORgamma inh: 12%; ELG1 repair inh: inconclusive; IL-1B inflam inh: -9; TDP1 cell noCPT: -4%; TDP1 cell CPT: 3%

Results for Cc1cc(=O)n(Cc2ccccc2)c2ccccc12 ?
Gal4-VP16 FLuc: 10%; RORgamma inh: -14%; ELG1 repair inh: 15%; IL-1B inflam inh: 16; TDP1 cell noCPT: inconclusive; TDP1 cell CPT: inconclusive

Results for COc1ccc(CCN2C(=S)NC3CC2(C)Oc2ccc([N+](=O)[O-])cc23)cc1OC (stereo not drawn) ?
Gal4-VP16 FLuc: inconclusive; RORgamma inh: 16µM*; ELG1 repair inh: 26µM*; IL-1B inflam inh: -21; TDP1 cell noCPT: 15µM*; TDP1 cell CPT: 10µM*

What do the screens show for `Cc1ccc(C)c(N2CCN(S(=O)(=O)c3ccc(-c4cc(C)no4)s3)CC2)c1`?
Gal4-VP16 FLuc: -6%; RORgamma inh: -13%; ELG1 repair inh: 0%; IL-1B inflam inh: -1; TDP1 cell noCPT: inconclusive; TDP1 cell CPT: inconclusive

What do the screens show for `CCn1ncc([C@@H]2C[C@H]3CN(Cc4ccccc4C)C(=O)[C@]34CCCN24)c1C`?
Gal4-VP16 FLuc: -5%; RORgamma inh: -18%; ELG1 repair inh: -1%; IL-1B inflam inh: -7; TDP1 cell noCPT: -22%; TDP1 cell CPT: -29%

What do the screens show for `COc1ccc2[nH]c(C)c(CCN(Cc3cccs3)C(=S)Nc3cccc(F)c3)c2c1`?
Gal4-VP16 FLuc: inconclusive; RORgamma inh: 1.6µM*; ELG1 repair inh: 16µM*; IL-1B inflam inh: -23; TDP1 cell noCPT: inconclusive; TDP1 cell CPT: inconclusive

Results for COC(=O)c1sccc1S(=O)(=O)NC(C)c1cnn(-c2ccc(OC)cc2)c1C (stereo not drawn) ?
Gal4-VP16 FLuc: 6%; RORgamma inh: 3%; ELG1 repair inh: 0%; IL-1B inflam inh: 0; TDP1 cell noCPT: inconclusive; TDP1 cell CPT: -29%

Results for Cc1nc(-c2cccc(NC(=O)C3CCCCC3)c2)cs1 ?
Gal4-VP16 FLuc: -8%; RORgamma inh: 1%; ELG1 repair inh: inconclusive; IL-1B inflam inh: -5; TDP1 cell noCPT: -24%; TDP1 cell CPT: inconclusive

How did CCCn1c(SCC(=O)NC(C)C23CC4CC(CC(C4)C2)C3)n[nH]c1=O (stereo not drawn) do in these assays?
Gal4-VP16 FLuc: 7%; RORgamma inh: 1%; ELG1 repair inh: 1%; IL-1B inflam inh: 19; TDP1 cell noCPT: inconclusive; TDP1 cell CPT: -21%

What do the screens show for `COc1ccc(C(=O)O)cc1NC(=S)NC(=O)C(c1ccccc1)c1ccccc1`?
Gal4-VP16 FLuc: 1%; RORgamma inh: 36%; ELG1 repair inh: 1%; IL-1B inflam inh: 14; TDP1 cell noCPT: -10%; TDP1 cell CPT: -27%

What do the screens show for `CSc1ccccc1NC(=O)COc1ccc(S(=O)(=O)N2CCCC2)cc1`?
Gal4-VP16 FLuc: -1%; RORgamma inh: 31%; ELG1 repair inh: 7%; IL-1B inflam inh: 8; TDP1 cell noCPT: inconclusive; TDP1 cell CPT: inconclusive

Results for CCc1ccc(OCc2cc(=O)n3c4c(sc3n2)CCCC4)cc1 ?
TDP1 cell noCPT: inconclusive; TDP1 cell CPT: -27%

How did O=C(Nc1cnccn1)c1ccc(Cl)cc1 do in these assays?
Gal4-VP16 FLuc: 2%; RORgamma inh: -6%; ELG1 repair inh: -2%; IL-1B inflam inh: -12; TDP1 cell noCPT: inconclusive; TDP1 cell CPT: -5%

What do the screens show for `O=C(CCc1nc(-c2ccccc2Cl)no1)NC1CCCC1`?
Gal4-VP16 FLuc: 2%; RORgamma inh: 33%; ELG1 repair inh: -3%; IL-1B inflam inh: 1; TDP1 cell noCPT: inconclusive; TDP1 cell CPT: 0%

Bioassay records deposited in PubChem by National Center for Advancing Translational Sciences (NCATS).
